We go through 26 compounds from PubChem BioAssay (Tox21).

For test [1], the target named is Acetylcholinesterase (Homo sapiens) (UniProt P22303). Description: Acetylcholinesterase (AChE) small molecule antagonists: enzyme-based qHTS assay (AID 1347397; calls by dose curve; note: % is set by controls: 0 for no effect and ±100 for the full control effect; nearly all actives have a fitted effect of over 55% in size). The following applies: Potency: AChE enzyme activity inhibition. In a few lines:
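Recombinant human AChE, dispensed at 50 mU/mL, was preincubated with Tox21 10K compounds or DMSO vehicle for 30 min at room temperature. DTNB plus acetylthiocholine was then added, and thiocholine was measured colorimetrically after a further 10 min.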

Test [2] has the same target. Briefly: Acetylcholinesterase (AChE) small molecule antagonists: enzyme-based qHTS assay with human liver microsomes (AID 1347399; calls by dose curve; note: % is set by controls: 0 for no effect and ±100 for the full control effect; nearly all actives have a fitted effect of over 60% in size). The settings on record: Potency: qHTS inhibition. The gist of the method: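 Recombinant human AChE (50 mU/mL in the enzyme mix) and human liver microsomes (0.25 mg/mL final) were preincubated with compound and NADPH (0.25 mg/mL final) for 30 min at 37 C. Acetylthiocholine/DTNB was then added; thiocholine was read colorimetrically after 10 min at room temperature.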
(In general: qHTS replaces the single test concentration by a dilution series.)

Test [3] concerns the target Cytochrome P450 2C19 (Homo sapiens) (UniProt P33261). Briefly: Cytochrome P450 Family 2 Subfamily C Member 19 (CYP2C19) small molecule antagonists: luciferase reporter qHTS assay (AID 1671197). For activity change, negative = inhibition: series mostly up to about 120 µM; % is set by controls: 0 for no effect and ±100 for the full control effect. Note: nearly all actives have a fitted effect of over 65% in size. Note: potency is the fitted concentration of half-maximal effect. The gist of the method:
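P450-Glo CYP2C19 screening system; proluciferin substrate; DMSO compound stocks; 10 min RT preincubation; NADPH regeneration, 1 h at 37C; luciferin detection reagent, 20 min RT; luminescence as RLU.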

Test [4] concerns the target Voltage-gated inwardly rectifying potassium channel KCNH2 (Homo sapiens) (UniProt Q12809). Briefly: Human Ether-a-go-go-Related Gene (hERG) channel small molecule antagonists: fluorescence cell-based qHTS assay (AID 1671200).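 For activity change, negative = inhibition: hERG-expressing U2OS cells given a thallium stimulus after FluxOR II dye loading; series mostly up to about 77 µM; % is set by controls: 0 for no effect and ±100 for the full control effect.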 Note: nearly all actives have a fitted effect of over 50% in size. Note: potency is the fitted concentration of half-maximal effect. The gist of the method: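 Fluorescence at 540 nm emission (480 nm excitation) was recorded kinetically for 2 min at 1-second intervals once the thallium-containing stimulus reached cells previously loaded with FluxOR II dye.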
In general terms: The hERG channel carries a current that helps repolarise heart muscle cells.

Test [5] deals with Cytochrome P450 2D6 (Homo sapiens) (UniProt P10635). Briefly: Cytochrome P450 Family 2 Subfamily D Member 6 (CYP2D6) small molecule antagonists: luciferase reporter qHTS assay (AID 1671196). For activity change, negative = inhibition: series mostly up to about 120 µM; % is set by controls: 0 for no effect and ±100 for the full control effect. Note: nearly all actives have a fitted effect of over 50% in size. Note: potency is the fitted concentration of half-maximal effect. In a few lines:
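Read-out is luminescence from luciferin formed by CYP2D6 turnover of a proluciferin substrate, recorded as relative luminescence units. Reactions ran 1 h at room temperature after NADPH regeneration solution was added.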
(In general: In a reporter assay the amount or activity of a reporter protein is the signal.)

In test [6] the target is Cytochrome P450 2C9 (Homo sapiens) (UniProt P11712). Description: Cytochrome P450 Family 2 Subfamily C Member 9 (CYP2C9) small molecule antagonists: luciferase reporter qHTS assay (AID 1671198). Note: nearly all actives have a fitted effect of over 50% in size. Note: potency is the fitted concentration of half-maximal effect. In a few lines:
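CYP2C9 activity was measured with a P450-Glo proluciferin substrate. Enzyme–substrate mix was held with compound for 10 min at room temperature, then NADPH regeneration solution was added for 1 h at 37C. Luciferin product was read as luminescence.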

For test [7], the target named is Cytochrome P450 1A2 (Homo sapiens) (UniProt P05177). Description: Cytochrome P450 Family 1 Subfamily A Member 2 (CYP1A2) small molecule antagonists: luciferase reporter qHTS assay (AID 1671199). For activity change, negative = inhibition: series mostly up to about 120 µM; % is set by controls: 0 for no effect and ±100 for the full control effect. Note: nearly all actives have a fitted effect of over 50% in size. Note: potency is the fitted concentration of half-maximal effect. In a few lines: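 P450-Glo CYP1A2, 1536-well qHTS: enzyme/proluciferin substrate + cpd (DMSO), 10 min RT; NADPH regen, 1 h RT; detection reagent, 20 min; luminescence, RLU.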

Test [8] concerns the target Cytochrome P450 3A4 (Homo sapiens) (UniProt P08684). Description: Cytochrome P450 Family 3 Subfamily A Member 4 (CYP3A4) small molecule antagonists: luciferase reporter qHTS assay (AID 1671201). Note: nearly all actives have a fitted effect of over 50% in size. Note: potency is the fitted concentration of half-maximal effect. The gist of the method: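 qHTS, 1536-well. CYP3A4 + proluciferin substrate, cpd 10 min RT → NADPH regen 1 h RT → detection reagent 20 min → luminescence (RLU). Ketoconazole positive control.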

Test [9] has as its target Acetylcholinesterase (Homo sapiens) (UniProt P22303). Description: Acetylcholinesterase (AChE) small molecule antagonists: fluorescence cell-based qHTS assay (AID 1347398; calls by dose curve). The settings on record: Potency: AChE activity. In a few lines:
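Human SH-SY5Y cells were plated overnight at 37 C, exposed to compound for 30 min at 37 C, 5% CO2, then given acetylthiocholine plus Thiolite Green for 40 min at room temperature; thiocholine fluorescence (Ex/Em 490/520 nm) reports endogenous AChE activity.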

Each structure is given as a SMILES string. Unmarked numbers belong to inactive results. Results filed as inconclusive are left out. Activity calls are given as the source filed them. Unless noted, calls come from the whole dose curve; as a rule, active = well fitted curve in the direction sought with a large enough effect in the repeat runs; inconclusive = weak or mixed curves; inactive = no such curve, though single readings can be large; an effect the other way counts as inactive or inconclusive.

Cytochrome P450 2D6 (Homo sapiens), sequence (P10635 whole entry, looked up): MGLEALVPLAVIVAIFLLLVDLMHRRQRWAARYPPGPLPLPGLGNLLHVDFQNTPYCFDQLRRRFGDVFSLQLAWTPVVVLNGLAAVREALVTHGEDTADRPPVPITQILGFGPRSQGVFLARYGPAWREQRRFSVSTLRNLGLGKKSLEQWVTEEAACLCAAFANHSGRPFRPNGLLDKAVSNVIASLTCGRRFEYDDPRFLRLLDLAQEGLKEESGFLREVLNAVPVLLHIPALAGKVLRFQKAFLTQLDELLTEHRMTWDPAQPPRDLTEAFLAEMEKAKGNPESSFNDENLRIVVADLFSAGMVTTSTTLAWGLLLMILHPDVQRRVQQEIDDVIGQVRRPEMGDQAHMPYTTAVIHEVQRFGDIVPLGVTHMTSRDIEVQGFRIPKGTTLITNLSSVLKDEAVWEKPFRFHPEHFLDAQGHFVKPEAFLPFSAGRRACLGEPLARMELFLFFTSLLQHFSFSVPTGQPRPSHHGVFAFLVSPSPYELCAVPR
Cytochrome P450 1A2 (Homo sapiens), sequence (P05177 whole entry, looked up): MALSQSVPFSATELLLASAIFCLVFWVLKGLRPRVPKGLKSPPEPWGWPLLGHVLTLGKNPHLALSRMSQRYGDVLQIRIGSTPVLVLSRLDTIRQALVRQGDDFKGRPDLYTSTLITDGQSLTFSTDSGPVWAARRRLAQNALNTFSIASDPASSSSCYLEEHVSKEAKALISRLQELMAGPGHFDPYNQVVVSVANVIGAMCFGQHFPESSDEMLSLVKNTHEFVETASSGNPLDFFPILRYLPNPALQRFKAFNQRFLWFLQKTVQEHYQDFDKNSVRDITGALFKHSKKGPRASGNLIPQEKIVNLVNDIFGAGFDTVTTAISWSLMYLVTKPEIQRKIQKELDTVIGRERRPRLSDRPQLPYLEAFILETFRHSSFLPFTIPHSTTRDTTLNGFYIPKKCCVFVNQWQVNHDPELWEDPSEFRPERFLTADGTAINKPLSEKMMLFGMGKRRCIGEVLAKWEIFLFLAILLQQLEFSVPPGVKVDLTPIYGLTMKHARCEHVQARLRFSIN
Voltage-gated inwardly rectifying potassium channel KCNH2 (Homo sapiens), sequence (Q12809 whole entry, looked up): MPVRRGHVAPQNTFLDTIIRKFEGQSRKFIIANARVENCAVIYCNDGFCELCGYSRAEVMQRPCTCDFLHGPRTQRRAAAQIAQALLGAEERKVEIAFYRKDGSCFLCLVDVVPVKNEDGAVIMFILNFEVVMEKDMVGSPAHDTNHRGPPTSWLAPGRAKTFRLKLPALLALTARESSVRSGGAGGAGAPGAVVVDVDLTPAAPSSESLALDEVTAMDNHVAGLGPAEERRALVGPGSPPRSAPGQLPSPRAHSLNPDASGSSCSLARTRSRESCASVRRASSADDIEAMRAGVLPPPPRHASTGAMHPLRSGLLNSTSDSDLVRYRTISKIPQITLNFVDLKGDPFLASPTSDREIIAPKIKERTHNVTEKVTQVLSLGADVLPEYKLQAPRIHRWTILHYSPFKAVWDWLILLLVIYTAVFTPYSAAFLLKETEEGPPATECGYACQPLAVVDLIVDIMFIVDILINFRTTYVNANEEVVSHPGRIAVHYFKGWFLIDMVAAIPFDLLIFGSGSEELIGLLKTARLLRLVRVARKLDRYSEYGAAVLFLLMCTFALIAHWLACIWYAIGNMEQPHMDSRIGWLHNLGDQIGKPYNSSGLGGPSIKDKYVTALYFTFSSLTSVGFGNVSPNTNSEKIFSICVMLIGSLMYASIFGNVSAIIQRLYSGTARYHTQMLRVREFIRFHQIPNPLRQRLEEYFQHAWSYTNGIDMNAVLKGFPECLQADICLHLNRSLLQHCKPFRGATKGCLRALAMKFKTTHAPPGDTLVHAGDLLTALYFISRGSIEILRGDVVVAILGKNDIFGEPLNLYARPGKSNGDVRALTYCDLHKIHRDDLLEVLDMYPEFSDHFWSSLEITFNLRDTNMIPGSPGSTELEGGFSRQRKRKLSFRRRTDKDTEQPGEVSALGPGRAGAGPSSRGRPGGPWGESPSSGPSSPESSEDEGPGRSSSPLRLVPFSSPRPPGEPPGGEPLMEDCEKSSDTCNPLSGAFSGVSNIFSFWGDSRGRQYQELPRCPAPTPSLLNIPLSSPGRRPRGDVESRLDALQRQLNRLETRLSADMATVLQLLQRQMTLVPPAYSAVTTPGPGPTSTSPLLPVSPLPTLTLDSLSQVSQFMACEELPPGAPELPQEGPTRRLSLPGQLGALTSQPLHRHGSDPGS
Cytochrome P450 2C9 (Homo sapiens), sequence (P11712 whole entry, looked up): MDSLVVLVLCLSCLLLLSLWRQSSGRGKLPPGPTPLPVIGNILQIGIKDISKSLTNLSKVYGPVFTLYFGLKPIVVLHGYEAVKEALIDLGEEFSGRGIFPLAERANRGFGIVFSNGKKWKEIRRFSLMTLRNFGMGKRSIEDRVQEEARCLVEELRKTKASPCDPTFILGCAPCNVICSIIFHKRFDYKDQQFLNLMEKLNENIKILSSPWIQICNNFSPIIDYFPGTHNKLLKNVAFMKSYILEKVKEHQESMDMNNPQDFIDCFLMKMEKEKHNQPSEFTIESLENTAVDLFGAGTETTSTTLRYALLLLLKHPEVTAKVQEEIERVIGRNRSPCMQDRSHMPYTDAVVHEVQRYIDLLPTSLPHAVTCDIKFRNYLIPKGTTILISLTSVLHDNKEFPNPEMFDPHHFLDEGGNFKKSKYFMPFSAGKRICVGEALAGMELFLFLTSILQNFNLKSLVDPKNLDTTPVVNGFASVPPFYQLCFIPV
Acetylcholinesterase (Homo sapiens), sequence (P22303 whole entry, looked up): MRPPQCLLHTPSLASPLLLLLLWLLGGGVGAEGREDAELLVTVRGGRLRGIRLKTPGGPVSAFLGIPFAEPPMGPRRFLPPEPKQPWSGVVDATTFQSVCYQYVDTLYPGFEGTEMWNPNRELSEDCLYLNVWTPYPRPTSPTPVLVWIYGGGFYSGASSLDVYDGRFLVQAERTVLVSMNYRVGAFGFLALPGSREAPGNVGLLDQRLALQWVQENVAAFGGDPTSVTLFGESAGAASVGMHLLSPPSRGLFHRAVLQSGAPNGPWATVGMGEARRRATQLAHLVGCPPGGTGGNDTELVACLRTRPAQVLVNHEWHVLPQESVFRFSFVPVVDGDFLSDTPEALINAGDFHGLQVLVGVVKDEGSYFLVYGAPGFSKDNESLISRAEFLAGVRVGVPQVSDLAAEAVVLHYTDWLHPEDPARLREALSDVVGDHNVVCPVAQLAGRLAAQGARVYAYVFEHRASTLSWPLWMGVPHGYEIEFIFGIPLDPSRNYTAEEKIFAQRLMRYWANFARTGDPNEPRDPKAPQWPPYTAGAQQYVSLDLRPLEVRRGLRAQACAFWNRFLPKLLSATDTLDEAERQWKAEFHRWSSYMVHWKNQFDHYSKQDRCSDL
Cytochrome P450 2C19 (Homo sapiens), sequence (P33261 whole entry, looked up): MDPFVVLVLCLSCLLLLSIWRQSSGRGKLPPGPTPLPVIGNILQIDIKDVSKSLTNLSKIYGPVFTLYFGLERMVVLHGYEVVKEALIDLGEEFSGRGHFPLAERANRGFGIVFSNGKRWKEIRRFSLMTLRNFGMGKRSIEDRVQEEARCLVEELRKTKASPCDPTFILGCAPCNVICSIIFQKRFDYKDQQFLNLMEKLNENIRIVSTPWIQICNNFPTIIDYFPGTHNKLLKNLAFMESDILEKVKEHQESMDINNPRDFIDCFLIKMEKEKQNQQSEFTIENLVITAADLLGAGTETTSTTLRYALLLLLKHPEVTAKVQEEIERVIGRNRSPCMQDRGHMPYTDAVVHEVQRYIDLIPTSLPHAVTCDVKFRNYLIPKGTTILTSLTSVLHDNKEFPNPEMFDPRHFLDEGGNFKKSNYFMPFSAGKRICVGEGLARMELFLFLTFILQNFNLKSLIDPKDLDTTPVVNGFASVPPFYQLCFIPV
Cytochrome P450 3A4 (Homo sapiens), sequence (P08684 whole entry, looked up): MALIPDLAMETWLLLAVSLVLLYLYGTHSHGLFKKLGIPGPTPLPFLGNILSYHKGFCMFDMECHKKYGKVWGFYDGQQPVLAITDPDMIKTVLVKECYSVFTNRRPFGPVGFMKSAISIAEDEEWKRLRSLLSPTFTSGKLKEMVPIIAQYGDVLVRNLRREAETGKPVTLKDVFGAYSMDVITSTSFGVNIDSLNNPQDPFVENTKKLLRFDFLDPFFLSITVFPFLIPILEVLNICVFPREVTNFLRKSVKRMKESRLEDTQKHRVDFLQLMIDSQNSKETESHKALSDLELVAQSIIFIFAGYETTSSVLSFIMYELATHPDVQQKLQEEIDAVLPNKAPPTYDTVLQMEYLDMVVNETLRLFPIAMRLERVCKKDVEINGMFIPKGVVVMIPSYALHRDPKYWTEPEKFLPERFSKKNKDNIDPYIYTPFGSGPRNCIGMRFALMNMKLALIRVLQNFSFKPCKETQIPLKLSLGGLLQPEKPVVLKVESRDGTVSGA

`CCCCCCCCCCCCCCC(Br)C(=O)O` (centres undefined): the Potency result in [1], in test [2], in test [3] and in test [4] was “inactive” throughout.

In the case of `CC(C)(C)C(O)/C(=C\c1ccc(Cl)cc1Cl)n1cncn1` (centres undefined), the Potency entry in test [1] and in [2] was “inactive” throughout. Further, the Potency in test [5] is 34.2 µM (active); in test [6] it was 4.83 µM (active); in test [7], 38.4 µM (active); in [8] it was 0.272 µM (active).

Take `CCSC(C)CC1CC(=O)C(/C(CC)=N/OC/C=C/Cl)=C(O)C1` (centres undefined): the Potency entry in test [1], in test [2] and in test [4] was “inactive” in each case. The Potency in test [3] was 9.77 µM (active); in test [6] it was 13.8 µM (active); in test [8], 8.71 µM (active).

Regarding `CCN(CC)c1c([N+](=O)[O-])cc(C(F)(F)F)c(N)c1[N+](=O)[O-]`, the Potency result in test [1], in test [2] and in [4] was “inactive” in each case. Besides, in test [7], the Potency was 0.356 µM (active).

Consider `BrCBr`, for which the Potency result in test [1], in test [2], in test [5], in test [3], in test [7] and in test [4] was “inactive” throughout. Besides, in [8], the Potency entry was “inactive”.

On to `CC(C)N1C(=O)N(c2ccccc2)CSC1=NC(C)(C)C`, for which the Potency entry in test [1] and in test [2] was “inactive” in each case. The Potency in [3] was 7.1 µM (active); in test [6] it was 6.33 µM (active); in test [7] it was 31.7 µM (active); in [8] it was 31.7 µM (active).

For the compound `O=c1oc2ccccc2c(O)c1Cc1c(O)c2ccccc2oc1=O`, the Potency entry in test [1], in test [2], in test [5], in [3], in test [4] and in test [8] was “inactive” in each case. Further, in [7], the Potency was 24.5 µM (active).

For `COc1ccc(OC)c(CC(C)N)c1` (centres undefined), the Potency entry in [1], in test [2], in test [6], in test [7], in [4] and in [8] was “inactive” each time. Further, in [5], the Potency is 7.62 µM (active).

As to `O=C1C=CC(=O)c2ccccc21`, the Potency entry in [1] was “inactive”. For the same compound, the Potency is 15.9 µM (active) in test [5]; 14.2 µM (active) in test [3]; 11.2 µM (active) in [6]; 25.2 µM (active) in [7]; 21.9 µM (active) in [4]; 15.9 µM (active) in test [8].

Turning to `CC(C)CC(C)Nc1ccc(Nc2ccccc2)cc1` (centres undefined), the Potency entry in test [1] and in [2] was “inactive” in each case. Further, the Potency in test [3] is 0.698 µM (active); in test [6], 3.5 µM (active); in test [7] it was 22.1 µM (active); in test [4], 24.1 µM (active); in test [8], 31.2 µM (active).

Consider `CCC[CH2][Sn]([CH2]CCC)([CH2]CCC)[O]C(=O)c1ccccc1`, for which the Potency entry in test [1] and in [2] was “inactive” each time. Also, the Potency in test [3] is 1.59 µM (active); in [6], 12.6 µM (active); in [4], 4.9 µM (active).

In the case of `CC(C)(C)c1cc([N+](=O)[O-])cc(C(C)(C)C)c1O`, the Potency entry in test [1], in test [2] and in test [8] was “inactive” in each case. For the same compound, the Potency in [6] was 12.6 µM (active); in test [7], 31.7 µM (active).

Regarding `O=C(O)COc1nc(Cl)c(Cl)cc1Cl`, the Potency entry in test [1], in test [2] and in test [4] was “inactive” throughout. For the same compound, the Potency was 6.48 µM (active) in test [5] and 51.5 µM (active) in test [6].

Consider `Fc1cccc(Cl)c1CCl`, for which the Potency result in test [1], in [2], in test [3], in test [6], in test [4] and in test [8] was “inactive” throughout. In test [7], the Potency is 39.9 µM (active).

`CC[C@H]1C[C@@H]2C[C@H]3c4[nH]c5ccc(OC)cc5c4CCN(C2)[C@@H]13`: the Potency entry in test [1] and in test [2] was “inactive” throughout. The Potency is 0.698 µM (active) in test [5] and 44.1 µM (active) in [7].

In the case of `C=CCC1=C(C)C(OC(=O)C2C(C=C(C)C)C2(C)C)CC1=O` (centres undefined), the Potency result in test [1] and in test [2] was “inactive” each time. Also, the Potency in test [5] is 30 µM (active); in test [3] it was 1.69 µM (active); in [7], 25.9 µM (active); in test [4], 29.2 µM (active).

In the case of `C[C@]12CC[C@H](O)C[C@H]1CC[C@@H]1[C@@H]2C[C@@H](O)[C@]2(C)[C@@H](C3=CC(=O)OC3)CC[C@]12O`, the Potency entry in test [1], in test [2], in [6], in [7], in [4] and in test [8] was “inactive” throughout.

Take `COC[C@H](C)N(C(=O)CCl)c1c(C)csc1C`: the Potency entry in test [1], in test [2], in test [5], in test [6], in test [7] and in [4] was “inactive” throughout.

Take `c1ccc2cc3c(cc2c1)-c1cccc2cccc-3c12`: the Potency entry in test [1], in [2], in test [5], in test [6], in test [4] and in test [8] was “inactive” in each case. In test [7], the Potency is 0.197 µM (active).

With `O=C(CCCN1CCC2(CC1)C(=O)NCN2c1ccccc1)c1ccc(F)cc1`, the Potency entry in test [1], in test [2], in [3], in test [6], in test [7] and in test [8] was “inactive” each time. For the same compound, the Potency in test [4] was 1.2 µM (active).

`CC(Cl)CN(C)C` (centres undefined): the Potency entry in test [1], in test [2], in test [5], in test [3], in test [7] and in [4] was “inactive” each time. In addition, the Potency result in test [8] was “inactive”.

Consider `CN(C)CCc1c[nH]c2cccc(O)c12`, for which the Potency entry in [1], in test [2] and in [4] was “inactive” throughout. Further, the figures for the Potency in test [5] and in test [6] were 7.03 µM (active) and 7.89 µM (active), respectively.

With `CC(=O)[O-].CC(=O)[O-].[Hg+2]`, the Potency in test [4] was 6.92 µM (active).

In the case of `CN(C)C(=S)S`, in [4], the Potency result is “inactive”.

Turning to `COc1cccc2c1C(=O)c1c(O)c3c(c(O)c1C2=O)C[C@@](O)(C(=O)CO)CC3OC1CC(N2CCOC(OC)C2)C(O)C(C)O1` (some centres undefined), the figures for the Potency in test [9] and in test [6] were 11 µM (active) and 4.36 µM (active), respectively. Besides, the Potency result in test [2], in [7] and in test [4] was “inactive” in each case.

Take `CN(C)C(=S)[S-].CN(C)C(=S)[S-].[Cu+2]`: in test [4], the activity change, negative = inhibition is -11.4% [at 15.8 µM].
